Reference: the supplement of paper PMC8728848
About 410 targets per protein were measured; listed, in parts, are those with the strongest signals and a random draw of the rest.

Assays:
Test in all cases: glycan array binding signal (z-score within array); higher = stronger binding
Details in all cases: glycan notation: IUPAC condensed, linker removed; mutation: D109R
[1] = target: Fuc(a1-2)Gal(b1-3)GlcNAc(b1-3)Gal(b1-4)Glc
In short: (§1)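 Glycan array binding is given as a within-array Z-score, which can be read as non-binding when negative. The arrays, 3228 of them, came from the Consortium for Functional Glycomics database and were retained only where the protein sequence was available. Z-scores were averaged across arrays of the same protein sequence at different concentrations or buffers and across linkers.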

[2] = target: Fuc(a1-2)Gal(b1-3)[Fuc(a1-4)]GlcNAc(b1-3)[Gal(b1-4)GlcNAc(b1-6)]Gal(b1-4)Glc
In short: as §1

[3] = target: Fuc(a1-2)Gal6S(b1-3)GlcNAc6S
In short: as §1

[4] = target: Fuc(a1-2)Gal6S(b1-4)Glc6S
In short: as §1

[5] = target: Fuc(a1-2)[Gal(a1-3)]Gal(b1-3)GlcNAc(b1-3)GalNAc
In short: as §1

[6] = target: Fuc(a1-2)[Gal(a1-3)]Gal(b1-4)GlcNAc(b1-3)GalNAc
In short: as §1

[7] = target: Fuc(a1-2)[GalNAc(b1-3)]Gal
In short: as §1

[8] = target: Fuc(a1-3)[Gal3S(b1-4)]GlcNAc6S
In short: as §1

Gal(a1-3)Gal(b1-4)GlcNAc = target: Gal(a1-3)Gal(b1-4)GlcNAc
In short: as §1

Gal(a1-4)Gal(b1-4)GlcNAc = target: Gal(a1-4)Gal(b1-4)GlcNAc
In short: as §1

Gal(b1-3)Gal(b1-4)GlcNAc = target: Gal(b1-3)Gal(b1-4)GlcNAc
In short: as §1

Gal(b1-3)GalNAc = target: Gal(b1-3)GalNAc
In short: as §1

[9] = target: Gal(b1-3)GalNAc(a1-3)[Fuc(a1-2)]Gal(b1-4)GlcNAc
In short: as §1

[10] = target: Gal(b1-3)GlcNAc(a1-6)Gal(b1-4)GlcNAc
In short: as §1

[11] = target: Gal(b1-3)GlcNAc(b1-2)[Gal(b1-3)GlcNAc(b1-6)]Man(a1-6)[Gal(b1-3)GlcNAc(b1-2)Man(a1-3)]Man(b1-4)GlcNAc(b1-4)GlcNAc
In short: as §1

[12] = target: Gal(b1-3)GlcNAc(b1-3)Gal(b1-4)GlcNAc(b1-6)[Gal(b1-3)GlcNAc(b1-3)]Gal(b1-4)Glc
In short: as §1

[13] = target: Gal(b1-3)[Fuc(a1-4)]GlcNAc
In short: as §1

Gal(b1-4)Glc = target: Gal(b1-4)Glc
In short: as §1

[14] = target: Gal(b1-4)GlcNAc(a1-6)Gal(b1-4)GlcNAc
In short: as §1

[15] = target: Gal(b1-4)GlcNAc(b1-2)Man(a1-3)[GlcNAc(b1-2)Man(a1-6)]Man(b1-4)GlcNAc(b1-4)GlcNAc
In short: as §1

[16] = target: Gal(b1-4)GlcNAc(b1-3)Gal(b1-4)GlcNAc(b1-2)[Gal(b1-4)GlcNAc(b1-3)Gal(b1-4)GlcNAc(b1-6)]Man(a1-6)[Gal(b1-4)GlcNAc(b1-3)Gal(b1-4)GlcNAc(b1-2)Man(a1-3)]Man(b1-4)GlcNAc(b1-4)[Fuc(a1-6)]GlcNAc
In short: as §1

[17] = target: Gal(b1-4)GlcNAc(b1-3)Gal(b1-4)GlcNAc(b1-3)Gal(b1-4)GlcNAc(b1-2)[Gal(b1-4)GlcNAc(b1-3)Gal(b1-4)GlcNAc(b1-3)Gal(b1-4)GlcNAc(b1-6)]Man(a1-6)[Gal(b1-4)GlcNAc(b1-3)Gal(b1-4)GlcNAc(b1-3)Gal(b1-4)GlcNAc(b1-2)Man(a1-3)]Man(b1-4)GlcNAc(b1-4)[Fuc(a1-6)]GlcNAc
In short: as §1

[18] = target: Gal(b1-4)GlcNAc(b1-3)Gal(b1-4)GlcNAc(b1-3)Gal(b1-4)GlcNAc(b1-3)Gal(b1-4)GlcNAc(b1-2)Man(a1-3)[Gal(b1-4)GlcNAc(b1-3)Gal(b1-4)GlcNAc(b1-3)Gal(b1-4)GlcNAc(b1-3)Gal(b1-4)GlcNAc(b1-2)Man(a1-6)]Man(b1-4)GlcNAc(b1-4)GlcNAc
In short: as §1

[19] = target: Gal(b1-4)GlcNAc(b1-3)Gal(b1-4)GlcNAc(b1-3)Gal(b1-4)GlcNAc(b1-3)Gal(b1-4)GlcNAc(b1-2)[Gal(b1-4)GlcNAc(b1-3)Gal(b1-4)GlcNAc(b1-3)Gal(b1-4)GlcNAc(b1-3)Gal(b1-4)GlcNAc(b1-6)]Man(a1-6)[Gal(b1-4)GlcNAc(b1-3)Gal(b1-4)GlcNAc(b1-3)Gal(b1-4)GlcNAc(b1-3)Gal(b1-4)GlcNAc(b1-2)Man(a1-3)]Man(b1-4)GlcNAc(b1-4)[Fuc(a1-6)]GlcNAc
In short: as §1

[20] = target: Gal(b1-4)GlcNAc(b1-3)Gal(b1-4)GlcNAc(b1-3)Gal(b1-4)GlcNAc(b1-3)Gal(b1-4)GlcNAc(b1-3)Gal(b1-4)GlcNAc(b1-2)Man(a1-3)[Gal(b1-4)GlcNAc(b1-3)Gal(b1-4)GlcNAc(b1-3)Gal(b1-4)GlcNAc(b1-3)Gal(b1-4)GlcNAc(b1-3)Gal(b1-4)GlcNAc(b1-2)Man(a1-6)]Man(b1-4)GlcNAc(b1-4)GlcNAc
In short: as §1

[21] = target: Gal(b1-4)GlcNAc(b1-3)Gal(b1-4)GlcNAc(b1-3)Gal(b1-4)GlcNAc(b1-3)Gal(b1-4)GlcNAc(b1-3)Gal(b1-4)GlcNAc(b1-2)[Gal(b1-4)GlcNAc(b1-3)Gal(b1-4)GlcNAc(b1-3)Gal(b1-4)GlcNAc(b1-3)Gal(b1-4)GlcNAc(b1-3)Gal(b1-4)GlcNAc(b1-6)]Man(a1-6)[Gal(b1-4)GlcNAc(b1-3)Gal(b1-4)GlcNAc(b1-3)Gal(b1-4)GlcNAc(b1-3)Gal(b1-4)GlcNAc(b1-3)Gal(b1-4)GlcNAc(b1-2)Man(a1-3)]Man(b1-4)GlcNAc(b1-4)[Fuc(a1-6)]GlcNAc
In short: as §1

Gal3S(b1-3)GlcNAc = target: Gal3S(b1-3)GlcNAc
In short: as §1

Gal6P(b1-4)GlcNAc = target: Gal6P(b1-4)GlcNAc
In short: as §1

GalNAc(b1-3)GalNAc = target: GalNAc(b1-3)GalNAc
In short: as §1

[22] = target: GalNAc(b1-4)GlcNAc(b1-3)GalNAc(b1-4)GlcNAc
In short: as §1

GalNAc3S(b1-4)GlcNAc3S = target: GalNAc3S(b1-4)GlcNAc3S
In short: as §1

[23] = target: GalNAc3S(b1-4)[Fuc(a1-3)]GlcNAc
In short: as §1

[24] = target: GlcNAc(a1-6)Gal(b1-4)GlcNAc
In short: as §1

[25] = target: GlcNAc(b1-4)GlcNAc(b1-4)GlcNAc
In short: as §1

[26] = target: GlcNAc(b1-4)GlcNAc(b1-4)GlcNAc(b1-4)GlcNAc(b1-4)GlcNAc
In short: as §1

[27] = target: GlcNAc6S(b1-3)Gal(b1-4)GlcNAc
In short: as §1

MurNAc(b1-4)GlcNAc = target: MurNAc(b1-4)GlcNAc
In short: as §1

[28] = target: Neu5Ac(a2-3)Gal(b1-3)GalNAc(b1-3)Gal(a1-4)Gal(b1-4)Glc
In short: as §1

[29] = target: Neu5Ac(a2-3)Gal(b1-4)GlcNAc(b1-2)Man(a1-3)[Neu5Ac(a2-3)Gal(b1-4)GlcNAc(b1-2)Man(a1-6)]Man(b1-4)GlcNAc(b1-4)[Fuc(a1-6)]GlcNAc
In short: as §1

[30] = target: Neu5Ac(a2-6)Gal(b1-4)GlcNAc(b1-2)Man(a1-3)[Neu5Ac(a2-3)Gal(b1-4)GlcNAc(b1-2)Man(a1-6)]Man(b1-4)GlcNAc(b1-4)GlcNAc
In short: as §1

[31] = target: Neu5Ac(a2-6)Gal(b1-4)GlcNAc(b1-2)Man(a1-3)[Neu5Ac(a2-6)Gal(b1-4)GlcNAc(b1-2)Man(a1-6)]Man(b1-4)GlcNAc(b1-4)[Fuc(a1-6)]GlcNAc
In short: as §1

[32] = target: Neu5Ac(a2-6)Gal(b1-4)GlcNAc(b1-3)Gal(b1-4)GlcNAc(b1-3)GalNAc
In short: as §1

[33] = target: Neu5Ac(a2-6)Gal(b1-4)GlcNAc(b1-3)[Neu5Ac(a2-6)Gal(b1-4)GlcNAc(b1-6)]GalNAc
In short: as §1

[34] = target: Neu5Ac(a2-6)Gal(b1-4)GlcNAc6S
In short: as §1

[35] = target: Neu5Ac(a2-6)GalNAc(b1-4)GlcNAc
In short: as §1

[36] = target: Neu5Ac(a2-8)Neu5Ac(a2-8)Neu5Ac(a2-3)Gal(b1-4)Glc
In short: as §1

[37] = target: Neu5Ac(a2-8)Neu5Ac(a2-8)Neu5Ac(a2-3)[GalNAc(b1-4)]Gal(b1-4)Glc
In short: as §1

B1: MpL2 (Macrolepiota procera) (protein)
chain: MSTQVSSGQTYKITNVKAGTVIDLSGEDNKSIIGYPYHSGKNQQWTFNWTGKAWTLRSASSGSYLGIEGTPADGTRLVAVNDPFEWHIWRDEANENAFRIFVPFTNYNLRLSGYGDTTPGTPVQLWWTWEGLHQTWTIDRP
glycan array binding signal (z-score) [1]: -0.257
glycan array binding signal (z-score) [2]: -0.099
glycan array binding signal (z-score) [3]: -0.247
glycan array binding signal (z-score) [4]: -0.259
glycan array binding signal (z-score) [5]: -0.266
glycan array binding signal (z-score) [6]: -0.251
glycan array binding signal (z-score) [7]: -0.247
glycan array binding signal (z-score) [8]: -0.255
glycan array binding signal (z-score) (Gal(a1-3)Gal(b1-4)GlcNAc): -0.264
glycan array binding signal (z-score) (Gal(a1-4)Gal(b1-4)GlcNAc): -0.289
glycan array binding signal (z-score) (Gal(b1-3)Gal(b1-4)GlcNAc): -0.255
glycan array binding signal (z-score) (Gal(b1-3)GalNAc): -0.256
glycan array binding signal (z-score) [9]: -0.201
glycan array binding signal (z-score) [10]: 3.81
glycan array binding signal (z-score) [11]: 3.46
glycan array binding signal (z-score) [12]: 3.65
glycan array binding signal (z-score) [13]: -0.267
glycan array binding signal (z-score) (Gal(b1-4)Glc): -0.244
glycan array binding signal (z-score) [14]: 12.2
glycan array binding signal (z-score) [15]: -0.001
glycan array binding signal (z-score) [16]: 3.95
glycan array binding signal (z-score) [17]: 3.9
glycan array binding signal (z-score) [18]: 3.84
glycan array binding signal (z-score) [19]: 4.36
glycan array binding signal (z-score) [20]: 3.94
glycan array binding signal (z-score) [21]: 4.48
glycan array binding signal (z-score) (Gal3S(b1-3)GlcNAc): -0.276
glycan array binding signal (z-score) (Gal6P(b1-4)GlcNAc): -0.218
glycan array binding signal (z-score) (GalNAc(b1-3)GalNAc): -0.254
glycan array binding signal (z-score) [22]: 3.89
glycan array binding signal (z-score) (GalNAc3S(b1-4)GlcNAc3S): -0.255
glycan array binding signal (z-score) [23]: -0.254
glycan array binding signal (z-score) [24]: 6.07
glycan array binding signal (z-score) [25]: -0.248
glycan array binding signal (z-score) [26]: -0.246
glycan array binding signal (z-score) [27]: 0.055
glycan array binding signal (z-score) (MurNAc(b1-4)GlcNAc): -0.259
glycan array binding signal (z-score) [28]: -0.241
glycan array binding signal (z-score) [29]: -0.215
glycan array binding signal (z-score) [30]: -0.261
glycan array binding signal (z-score) [31]: -0.223
glycan array binding signal (z-score) [32]: -0.261
glycan array binding signal (z-score) [33]: -0.255
glycan array binding signal (z-score) [34]: -0.289
glycan array binding signal (z-score) [35]: -0.301
glycan array binding signal (z-score) [36]: -0.272
glycan array binding signal (z-score) [37]: -0.234
